Shown are actives, neighbours in structure and some others; about 3% of the full set was active somewhere.
SNCA expr inhib – inhibitors of alpha-synuclein (SNCA) gene expression. HEK-293 SNCA-luciferase knock-in, luminescence, 24 h. Potency, µM (doses to about 57.2 µM), for the others: top-dose activity change, negative = inhibition, usual class: inhibitors. hit rate 0.17% among 140,000;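 note: potency is the fitted concentration of half-maximal effect; plate controls were DMSO cells for no effect and cell-free wells for full effect; nearly all actives have a fitted effect of over 45% in size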
KDM5B inhibitor – KDM5B demethylase inhibition. AID 1347165. KDM5B demethylase, FDH-coupled NADH fluorescence (FDH is formaldehyde dehydrogenase). Q9UGL1. Potency, µM (titrated, usually from 57.7 µM), most hits filed as inhibitors. hit rate 2.6% among 220,000; note: potency is the fitted concentration of half-maximal effect; 0% is about no effect; nearly all actives have a fitted effect of over 70% in size
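Coupled FDH/NAD⁺ fluorescence readout. KDM5BΔAP 200 nM final; compound titration, 10 min RT preincubation; substrate mix 12.5 µM H3K4me3, 25 µM 2-OG, 50 µM Fe(II), 100 µM ascorbate, 0.25 mM NAD⁺, 0.25 U/mL FDH; ΔRFU over 30 min.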
IP6K1 inh – inhibitors of human IP6K1 | activity change, % (series mostly up to about 58 µM) | Q92551 | hit rate 0.81% among 140,000 | IP6K1 kinase, ADP-Glo luminescence, 2 h; stronger effect = lower value; in the data active = activity change below about -25%; note: % is set by controls: 0 for no effect and ±100 for the full control effect
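ADP-Glo luminescence measures ADP made by human IP6K1 during a 2 h RT reaction with ATP/IP6 (mix at 1.3 mM/130 uM); top library doses 57.5 and 19.1 uM final.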
SNCA viab count – counter-screen for SNCA expression inhibitors: cell viability | HEK-293-SNCA-luc viability, GF-AFC fluorescence, 24 h | Potency, µM (top dose mostly 57.1 µM), for the others: at the top dose activity change, negative = cytotoxicity, usual class: cytotoxic | hit rate 0.12% among 150,000;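 note: potency is the fitted concentration of half-maximal effect; 0% = DMSO-treated cells and -100% = medium-only wells without cells; nearly all actives have a fitted effect of over 30% in size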
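HEK-293-SNCA-luc cells (1500/well) plated 24 h, then exposed 24 h to a dilution series; GF-AFC added 30 min at 37C, fluorescence 405/540 nm; normalised to medium-only and DMSO wells, Hill fit.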
IP6K1 inh cnf – human IP6K1 inhibition, confirmatory; shares compounds with IP6K1 inh; recombinant IP6K1 kinase, ADP-Glo luminescence, 2 h; Potency, µM (top dose mostly 49 µM), for inactives: top-dose activity change, negative = inhibition, actives largely listed as inhibitors; hit rate 13% among 1,200; AID 1645852; note: potency is the fitted concentration of half-maximal effect; % is set by controls: 0 for no effect and ±100 for the full control effect; nearly all actives have a fitted effect of over 65% in size
* hit, by the source's call; i = inactive; ? = inconclusive; · = no result given; [ ] = another dose, or the depositor's remark. Unless noted, calls come from the whole dose curve; as a rule, active = well fitted curve in the direction sought with a large enough effect; inconclusive = small, poorly fitted or top-dose-only effect, or another doubt; inactive = no such curve, though single readings can be large; an effect the other way counts as inactive or inconclusive.

SMILES	SNCA expr inhib	KDM5B inhibitor	IP6K1 inh	SNCA viab count	IP6K1 inh cnf
OCCOCCN1CCN(C(c2ccccc2)c2ccc(Cl)cc2)CC1 (stereo not drawn)	-32%[25.6 µM]	·	-31*	-24%[23.9 µM]	3.7µM*
Cc1cccc(NC(=O)Cn2nnc(C(=O)Nc3ccc(F)c(Cl)c3)c2N)c1	3%	i	-34*	-13%	-17%
COC(=O)/C=C(/SCc1ccccc1)c1ccccc1	·	i	·	·	·
O=c1nc(-c2ccccn2)sc2ccccc12	·	·	-54*	-13%	-18%
Cc1ccc(-c2cc3c(=O)n(CCNC(=O)c4ccc5ccccc5n4)ccn3n2)cc1C	67%	?	-5	-3%	·
CCc1cccc(NC(=O)CCS(=O)(=O)c2ccc3c(c2)oc(=O)n3C)c1	·	i	·	·	·
CCOC(=O)c1c(NC(C)=O)c2c3c(sc2n1Cc1nc(-c2ccccc2Cl)oc1C)CCCC3	?	?	-30*	-23%	11%
CN(Cc1cccnc1)C(=O)CCC[C@H]1NC[C@@H]2C[C@H]1CN(Cc1ccccc1)C2	-13%	?	-1	0%	·
C=CCn1cc2c3c(cccc31)[C@H](CC(C)C)N[C@H](C(=O)NCCOC)C2	-24%[87.6 µM]	?	11	-13%[87.6 µM]	·
COc1ccc(-c2cc3nc(N)cc(=O)n3[nH]2)cc1	84%	?	-48*	-4%	?
COc1ccc(C(=O)NC2CCN(c3cc(-c4ccc(OC)cc4)[nH]n3)CC2)cc1	11%	?	15	-10%	·
COc1cccc(-c2ccc(CN3CCCC(NC(=O)c4ccccc4C)C3)cc2)c1 (stereo not drawn)	60%	·	12	-13%	·
Cc1oc(-c2ccccc2)nc1CNC(=O)Nc1ccccc1Cl	·	i	·	·	·
Cc1nc2ccccc2n1CCC(=O)N1C[C@@H](C)[C@](O)(C(C)C)C1	9%	i	-37*	2%	-9%
CCC[C@H](NC(=O)C(C#N)=Cc1cccc(Br)n1)c1ccccc1	?	·	·	?	?
COc1ccc(NS(=O)(=O)c2ccc3nc(-c4ccccc4)[nH]c3c2)cc1	-30%	i	-31*	-19%	-17%
Cc1cc2c(C(C)C)c(O)c(O)c(C=O)c2c(O)c1-c1c(C)cc2c(C(C)C)c(O)c(O)c(C=O)c2c1O	?	·	-59*	?	?
Cc1cc(-c2ccc(C)c(S(=O)(=O)N3CCC(C)CC3)c2)on1	-9%	?	-26*	-5%	-17%
COC(=O)c1c(NC(=O)COc2ccc(OC)cc2)sc2c1CCC(C)C2 (stereo not drawn)	?	?	-38*	?	-12%
COc1ccc(NC(=O)C2CCN(C(=O)c3ncn4c3COC(c3ccccc3)C4)CC2)cc1 (stereo not drawn)	84%	i	-30*	1%	-13%
Cn1cc(-c2cc3c(ccn3Cc3ccncc3)c(N3CCOCC3)n2)cn1	-30%[87.6 µM]	i	2	11%[87.6 µM]	·
C[S+](=O)([O-])c1cccc(NC(=O)Cc2c[nH]c3ncc(-c4ccccc4)cc23)c1	-14%[87.6 µM]	32µM*	-26*	-23%[87.6 µM]	?
Cc1cccc(N2CCN(S(=O)(=O)c3csc(C(N)=O)c3)CC2)c1C	-12%	i	-42*	-7%	7.3µM*
CC(C)(C)c1cc(CCC(N)=O)cc(C(C)(C)C)c1O	·	i	·	·	·
COc1ccc(Cl)cc1NC(=O)N1CCN(c2nc3ccccc3n2Cc2ccccc2)CC1	·	i	·	·	·
SMILES	SNCA expr inhib	KDM5B inhibitor	IP6K1 inh	SNCA viab count	IP6K1 inh cnf
COc1ccc(NC(=O)c2c(NCc3ccc(N(C)C)cc3)sc3c2CCC3)cc1	29%	?	-27*	-22%	-11%
Cc1ccc(NCc2cccn2-c2nnc(N3CCC(C(=O)NCCc4ccc(Cl)cc4)CC3)s2)cc1	?	i	-25*	-8%	37%
Cc1cc2c(cc1C)CSC(c1cc(Cl)ccc1O)SC2	·	i	·	·	·
CCOc1ccc(CNC(=O)C2CCCN(c3nn4cc(-c5ccc(OC)cc5)nc4s3)C2)cc1 (stereo not drawn)	80%	i	-37*	-9%	?
Cc1cccc(NC(=O)[C@@H]2COCC(=O)N2Cc2ccc(F)cc2)c1	6%	·	-13	-13%	·
CC(=O)N1C[C@@H]2CCCN3CCC[C@@H]([C@H]23)[C@H]1CCCC(=O)NCCN(C)C	36%	28µM*	4	9%	·
Cc1cnc(Nc2cccc(CN3CCOCC3)c2)nc1Nc1cccc(S(=O)(=O)NC(C)(C)C)c1	-9%	·	-9	-14%	3%
COc1ccc(C(=O)c2sc(Nc3cccc(Cl)c3)nc2N)cc1OC	·	i	·	·	·
Cn1c(SCC(=O)Nc2ccccc2)nnc1-c1ccccc1	47%	i	-34*	-7%	-5%
COc1ccc(OC(=O)c2nc(SCc3ccccc3F)ncc2Cl)cc1	?	?	-34*	12%	8%
CN=C(NC)NCc1cccc(Br)c1	·	i	·	·	·
CC1(COc2ccccc2)COc2ccc(C(=O)NCc3ccc4c(c3)OCO4)cc2N1 (stereo not drawn)	?	?	10	-19%[87.6 µM]	·
OC1(CN2CCCCC2)CCN(Cc2cnn(-c3ccccc3Cl)c2)C1 (stereo not drawn)	22%	?	-36*	-7%	8%
Cc1ccc(Cl)cc1NC(=O)c1csnn1	-13%	i	-37*	-4%	?
O=S(=O)(c1ccccc1)c1nnn2c1nc(N1CCCCC1)c1ccccc12	8%	?	-4	4%	·
O=C(O)CCc1ccc(S(=O)(=O)NCc2ccc(F)cc2)cc1	·	i	·	·	·
COc1cc2ncnc(Nc3cccc(Br)c3)c2cc1OC	44%	·	·	5%	?
Cc1cc(=O)[nH]c2nnc(SCC(=O)Nc3ccc(OC(F)(F)F)cc3)n12	7%	i	-25*	2%	6%
N#Cc1cccc(NC(=O)c2cc3c(s2)-c2ccc(Cl)cc2SC3)c1	-2%	?	-50*	27%	-26%
CCC(=O)N1CCc2cc(Br)cc(S(=O)(=O)CCC(=O)N3CCN(c4ccccc4OC)CC3)c21	3%	i	-27*	1%	-6%
COc1ccc(C2=C(C)C(=O)N(Cc3ccc(C(=O)Nc4ccc(F)cc4C)cc3)S2(=O)=O)cc1	?	?	-30*	-2%	-1%
Cn1nnnc1Sc1ncnc2scc(-c3ccc(Cl)cc3)c12	·	·	·	·	1%
COCCCn1c(C)cc(C(=O)N2CCCC(CO)CCNC(=O)CC2)c1C (stereo not drawn)	-7%	i	-10	6%	·
O=C(NCc1ccnc2[nH]ccc12)c1cccc2[nH]ccc12	102%[87.6 µM]	?	16	8%[87.6 µM]	·
O=S(=O)(c1cccc(Cl)c1)n1c(/C=C/c2ccccc2Cl)nc2ccccc21	?	?	-39*	-23%	?
COc1cc(Nc2ccc([N+](=O)[O-])cc2C(=O)O)cc2ccccc12	·	·	-25*	-15%	?
COc1ccc(CNC(=O)c2cc(Nc3ccccc3C)nc3ccccc23)cc1	-14%	i	0	4%	·

Source: PubChem
